# Data reported in PubChem BioAssay AID890 (National Center for Advancing Translational Sciences (NCATS), 2007).
# Calls of active or inactive are those of the source. Calls follow the shape of the dose curve; as a rule, active = well fitted activation curve with a large enough effect; inactive = flat fitted curve, though single readings scatter.
# Test: Confirmation Concentration-Response Assay for Epigenetic Modulators
# Conditions: murine C127i cells, silenced GFP reporter derepression, imaging; series mostly up to 46 µM; GFP activation: at the top concentration
# Source text: NIH Molecular Libraries Screening Centers Network [MLSCN] NIH Chemical Genomics Center [NCGC] MLSCN Grant: 1 X01 MH079860-01 Assay Provider: Elisabeth D. Martinez, University of Texas SW Medical Center NCGC Assay Overview: The Locus Derepression assay detects the derepression of a GFP reporter that is stably integrated in a region of the genome of murine c127i mammary cells that is presumably silenced. GFP transcription in this construct is controlled by a CMV promoter, which normally is strong and constitutively active. However, this line was selected for lack of constitutive expression of the GFP protein. GFP production can be induced by incubating the cells with histone deacetylase or DNA methyltransferase inhibitors. Compounds that cause derepression of the locus to express GFP are identified by enumerating GFP positive cells using a laser-scanning microplate cytometer.
# NCGC Assay Protocol Summary: Two hundred and fifty cells in 5 uL per well were dispensed into black, clear-bottom 1536-well plates. Twenty-three nL compound was transferred to the assay plate and cells were incubated 30 hours at 37 C. Medium was removed, cells were washed two times with PBS, and GFP-positive cells were enumerated as fluorescent objects between the sizes of 20 to 120 um width and depth using a laser-scanning microplate imager (Acumen Explorer Ex3, TTP Labtech) Keywords: NIH Roadmap, MLSCN, MLI, MLSMR, qHTS, NCGC, qHTS, HDAC, DNMT, HAT, DNA methyltransferases, histone acetyl transferases, histone deacetylases
SMILES,Potency,GFP activation
CCN1CSC(=S)N(CC)C1,7 µM (active),–
Oc1c(C(Nc2ccccn2)c2ccccn2)ccc2cccnc12 (centres undefined),36.2 µM (active),–
Oc1ccc(COCc2ccccc2)c2cccnc12,–,1.5% (inactive)
CN(C)C(=O)CSc1cccc2cccnc12,6.96 µM (active),–
